# Assay results taken from publication PMC11006913.
# Positions count from the first letter of the chain named.
# Tests used:
# Assay in all cases: PBM; 200 nM protein, PBS
# Conditions in all cases: dsDNA, one strand shown
# NKX2-5 [1] = target: NKX2-5 (Homo sapiens, UniProt P52952 125-210, R139K)
# NKX2-4 [2] = target: T1, NKX2-4 (Homo sapiens, UniProt Q9H2Z4 175-261, P217L)
# T1 sequence: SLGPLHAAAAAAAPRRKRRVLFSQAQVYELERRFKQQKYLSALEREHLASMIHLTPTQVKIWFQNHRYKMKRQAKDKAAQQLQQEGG
# NKX2-4 [3] = target: T2, NKX2-4 (Homo sapiens, UniProt Q9H2Z4 175-261, T231S)
# T2 sequence: T1 sequence with L43P, T57S
# NKX2-4 [4] = target: T3, NKX2-4 (Homo sapiens, UniProt Q9H2Z4 175-261)
# T3 sequence: T1 sequence with L43P
# NKX2-6 [5] = target: T4, NKX2-6 (Homo sapiens, UniProt A6NCS4 118-204, R150C)
# T4 sequence: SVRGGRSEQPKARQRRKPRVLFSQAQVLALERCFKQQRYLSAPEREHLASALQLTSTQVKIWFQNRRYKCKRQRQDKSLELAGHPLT
# NKX2-4 [6] = target: T5, NKX2-4 (Homo sapiens, UniProt Q9H2Z4 175-261, R246Q)
# T5 sequence: T1 sequence with L43P, R72Q
# NKX2-6 [7] = target: T6, NKX2-6 (Homo sapiens, UniProt A6NCS4 118-204, F151L)
# T6 sequence: T4 sequence with C33R, F34L
# NKX2-5 [8] = target: NKX2-5 (Homo sapiens, UniProt P52952 125-210)
# NKX2-6 [9] = target: T7, NKX2-6 (Homo sapiens, UniProt A6NCS4 118-204)
# T7 sequence: T4 sequence with C33R
# NKX3-2 [10] = target: NKX3-2 (Homo sapiens, UniProt P78367 192-278, P234S)
# NKX3-2 [11] = target: NKX3-2 (Homo sapiens, UniProt P78367 192-278)
# VENTX [12] = target: T8, VENTX (Homo sapiens, UniProt O95231 78-163, R121Q)
# T8 sequence: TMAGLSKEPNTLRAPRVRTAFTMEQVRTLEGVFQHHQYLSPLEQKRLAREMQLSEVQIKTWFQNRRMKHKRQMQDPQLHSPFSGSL
# VENTX [13] = target: T9, VENTX (Homo sapiens, UniProt O95231 78-163)
# T9 sequence: T8 sequence with Q44R
# VENTX [14] = target: T10, VENTX (Homo sapiens, UniProt O95231 78-163, Y115F)
# T10 sequence: T8 sequence with Y38F, Q44R
# NKX2-5 (Homo sapiens, UniProt P52952 125-210, R139K), sequence (P52952 125-210 R139K): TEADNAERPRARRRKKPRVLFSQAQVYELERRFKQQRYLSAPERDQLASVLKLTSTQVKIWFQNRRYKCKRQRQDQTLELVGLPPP
# NKX2-5 (Homo sapiens, UniProt P52952 125-210), sequence (P52952 125-210): as the sequence (P52952 125-210 R139K) above, with K15R counted along it
# NKX3-2 (Homo sapiens, UniProt P78367 192-278), sequence (P78367 192-278): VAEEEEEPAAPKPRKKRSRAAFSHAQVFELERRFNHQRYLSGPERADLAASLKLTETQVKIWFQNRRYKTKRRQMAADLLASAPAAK
# NKX3-2 (Homo sapiens, UniProt P78367 192-278, P234S), sequence (P78367 192-278 P234S): as the sequence (P78367 192-278) above, with P43S counted along it
sequence,measurement,setting,value
CACTTCAA,binding signal,NKX2-5 [1],"12.4 upbm affinity estimate (log intensity, higher = more binding, comparable within an allelic series)"
same,binding signal,NKX2-4 [2],"12.6 upbm affinity estimate (log intensity, higher = more binding, comparable within an allelic series)"
same,binding signal,NKX2-4 [3],"13 upbm affinity estimate (log intensity, higher = more binding, comparable within an allelic series)"
same,binding signal,NKX2-4 [4],"12.5 upbm affinity estimate (log intensity, higher = more binding, comparable within an allelic series)"
same,binding signal,NKX2-6 [5],"11.6 upbm affinity estimate (log intensity, higher = more binding, comparable within an allelic series)"
same,binding signal,NKX2-4 [6],"13.1 upbm affinity estimate (log intensity, higher = more binding, comparable within an allelic series)"
same,binding signal,NKX2-6 [7],"10.9 upbm affinity estimate (log intensity, higher = more binding, comparable within an allelic series)"
same,binding signal,NKX2-5 [8],"12.4 upbm affinity estimate (log intensity, higher = more binding, comparable within an allelic series)"
CTCAAGTA,binding signal,NKX2-5 [1],"12.7 upbm affinity estimate (log intensity, higher = more binding, comparable within an allelic series)"
same,binding signal,NKX2-4 [2],"12.7 upbm affinity estimate (log intensity, higher = more binding, comparable within an allelic series)"
same,binding signal,NKX2-4 [3],"13.1 upbm affinity estimate (log intensity, higher = more binding, comparable within an allelic series)"
same,binding signal,NKX2-4 [4],"12.6 upbm affinity estimate (log intensity, higher = more binding, comparable within an allelic series)"
same,binding signal,NKX2-6 [5],"11.8 upbm affinity estimate (log intensity, higher = more binding, comparable within an allelic series)"
same,binding signal,NKX2-6 [9],"13.6 upbm affinity estimate (log intensity, higher = more binding, comparable within an allelic series)"
same,binding signal,NKX2-4 [6],"13.3 upbm affinity estimate (log intensity, higher = more binding, comparable within an allelic series)"
same,binding signal,NKX2-6 [7],"10.8 upbm affinity estimate (log intensity, higher = more binding, comparable within an allelic series)"
same,binding signal,NKX2-5 [8],"12.6 upbm affinity estimate (log intensity, higher = more binding, comparable within an allelic series)"
CGTGCACG,binding signal,NKX2-5 [1],"8.84 upbm affinity estimate (log intensity, higher = more binding, comparable within an allelic series)"
same,binding signal,NKX2-5 [8],"8.84 upbm affinity estimate (log intensity, higher = more binding, comparable within an allelic series)"
TAAGTGTA,binding signal,NKX2-5 [1],"12.5 upbm affinity estimate (log intensity, higher = more binding, comparable within an allelic series)"
same,binding signal,NKX2-4 [2],"12.4 upbm affinity estimate (log intensity, higher = more binding, comparable within an allelic series)"
same,binding signal,NKX2-4 [3],"12.8 upbm affinity estimate (log intensity, higher = more binding, comparable within an allelic series)"
same,binding signal,NKX2-4 [4],"12.3 upbm affinity estimate (log intensity, higher = more binding, comparable within an allelic series)"
same,binding signal,NKX2-6 [5],"11.7 upbm affinity estimate (log intensity, higher = more binding, comparable within an allelic series)"
same,binding signal,NKX2-6 [9],"13.4 upbm affinity estimate (log intensity, higher = more binding, comparable within an allelic series)"
same,binding signal,NKX2-4 [6],"12.9 upbm affinity estimate (log intensity, higher = more binding, comparable within an allelic series)"
same,binding signal,NKX2-6 [7],"10.9 upbm affinity estimate (log intensity, higher = more binding, comparable within an allelic series)"
same,binding signal,NKX2-5 [8],"12.4 upbm affinity estimate (log intensity, higher = more binding, comparable within an allelic series)"
CATGCGCC,binding signal,NKX2-5 [1],"8.86 upbm affinity estimate (log intensity, higher = more binding, comparable within an allelic series)"
same,binding signal,NKX2-5 [8],"8.85 upbm affinity estimate (log intensity, higher = more binding, comparable within an allelic series)"
AGTCCGGG,binding signal,NKX2-5 [1],"9.14 upbm affinity estimate (log intensity, higher = more binding, comparable within an allelic series)"
same,binding signal,NKX2-4 [2],"9.61 upbm affinity estimate (log intensity, higher = more binding, comparable within an allelic series)"
same,binding signal,NKX2-4 [3],"9.48 upbm affinity estimate (log intensity, higher = more binding, comparable within an allelic series)"
same,binding signal,NKX2-4 [4],"9.52 upbm affinity estimate (log intensity, higher = more binding, comparable within an allelic series)"
same,binding signal,NKX2-4 [6],"9.63 upbm affinity estimate (log intensity, higher = more binding, comparable within an allelic series)"
same,binding signal,NKX2-5 [8],"9.09 upbm affinity estimate (log intensity, higher = more binding, comparable within an allelic series)"
ACTTGAGA,binding signal,NKX2-5 [1],"12.3 upbm affinity estimate (log intensity, higher = more binding, comparable within an allelic series)"
same,binding signal,NKX2-4 [2],"12.6 upbm affinity estimate (log intensity, higher = more binding, comparable within an allelic series)"
same,binding signal,NKX2-4 [3],"12.9 upbm affinity estimate (log intensity, higher = more binding, comparable within an allelic series)"
same,binding signal,NKX2-4 [4],"12.4 upbm affinity estimate (log intensity, higher = more binding, comparable within an allelic series)"
same,binding signal,NKX2-4 [6],"13.1 upbm affinity estimate (log intensity, higher = more binding, comparable within an allelic series)"
same,binding signal,NKX2-6 [7],"10.7 upbm affinity estimate (log intensity, higher = more binding, comparable within an allelic series)"
same,binding signal,NKX2-5 [8],"12.2 upbm affinity estimate (log intensity, higher = more binding, comparable within an allelic series)"
AAGTGGAC,binding signal,NKX2-5 [1],"12.5 upbm affinity estimate (log intensity, higher = more binding, comparable within an allelic series)"
same,binding signal,NKX2-4 [2],"12.4 upbm affinity estimate (log intensity, higher = more binding, comparable within an allelic series)"
same,binding signal,NKX2-4 [3],"12.9 upbm affinity estimate (log intensity, higher = more binding, comparable within an allelic series)"
same,binding signal,NKX2-6 [5],"11.8 upbm affinity estimate (log intensity, higher = more binding, comparable within an allelic series)"
same,binding signal,NKX2-6 [9],"13.4 upbm affinity estimate (log intensity, higher = more binding, comparable within an allelic series)"
same,binding signal,NKX2-6 [7],"10.4 upbm affinity estimate (log intensity, higher = more binding, comparable within an allelic series)"
same,binding signal,NKX3-2 [10],"12.7 upbm affinity estimate (log intensity, higher = more binding, comparable within an allelic series)"
same,binding signal,NKX2-5 [8],"12.4 upbm affinity estimate (log intensity, higher = more binding, comparable within an allelic series)"
same,binding signal,NKX3-2 [11],"12.8 upbm affinity estimate (log intensity, higher = more binding, comparable within an allelic series)"
ATCGGTGG,binding signal,NKX2-5 [1],"8.85 upbm affinity estimate (log intensity, higher = more binding, comparable within an allelic series)"
same,binding signal,NKX2-4 [2],"9.32 upbm affinity estimate (log intensity, higher = more binding, comparable within an allelic series)"
same,binding signal,NKX2-4 [3],"9.63 upbm affinity estimate (log intensity, higher = more binding, comparable within an allelic series)"
same,binding signal,NKX2-4 [4],"9.38 upbm affinity estimate (log intensity, higher = more binding, comparable within an allelic series)"
same,binding signal,NKX2-4 [6],"9.32 upbm affinity estimate (log intensity, higher = more binding, comparable within an allelic series)"
same,binding signal,NKX2-5 [8],"8.79 upbm affinity estimate (log intensity, higher = more binding, comparable within an allelic series)"
CCGACGCC,binding signal,NKX2-5 [1],"8.82 upbm affinity estimate (log intensity, higher = more binding, comparable within an allelic series)"
same,binding signal,VENTX [12],"8.14 upbm affinity estimate (log intensity, higher = more binding, comparable within an allelic series)"
same,binding signal,VENTX [13],"8.37 upbm affinity estimate (log intensity, higher = more binding, comparable within an allelic series)"
same,binding signal,VENTX [14],"8.23 upbm affinity estimate (log intensity, higher = more binding, comparable within an allelic series)"
same,binding signal,NKX2-6 [9],"8.94 upbm affinity estimate (log intensity, higher = more binding, comparable within an allelic series)"
same,binding signal,NKX2-6 [7],"9.35 upbm affinity estimate (log intensity, higher = more binding, comparable within an allelic series)"
same,binding signal,NKX3-2 [10],"10.5 upbm affinity estimate (log intensity, higher = more binding, comparable within an allelic series)"
same,binding signal,NKX2-5 [8],"8.73 upbm affinity estimate (log intensity, higher = more binding, comparable within an allelic series)"
same,binding signal,NKX3-2 [11],"10.5 upbm affinity estimate (log intensity, higher = more binding, comparable within an allelic series)"
